CF NFkB block: inhibitors of cystic fibrosis induced NF-kB. KKLEB NF-kB-GFP reporter, PAF-induced, GFP fluorescence overnight. inhibition, % at 5 µM. 0.86% of 360,000 active. AID 588850;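 active = at least 50% inhibition at 5 µM, scaled per plate between neutral and stimulator controls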;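 also: PAF is a Pseudomonas aeruginosa culture filtrate used as stimulus; plate controls were PAF-stimulated DMSO wells for no effect and unstimulated DMSO wells for full effect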
Peg3 promoter: Peg3 promoter activity inhibition; HeLa PEG-Prom luciferase reporter, luminescence, overnight; inhibition, % at 20 µM; AID 588405; 1.7% of 360,000 active;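 active = inhibition of at least 50% at 20 µM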
LGR2 inh: blocks bursicon-induced cAMP signaling via Drosophila LGR2. AID 720647. inhibition, % at 9.99 µM. 0.35% of 380,000 active. HEK293 LGR2, CRE-luciferase, bursicon-stimulated, 4 h;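 active = drop in luminescence signal, shown as inhibition above about 50% in the replicate tests, limit read from the data, passing the limit was not always enough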;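 also: agonist challenge used bursicon conditioned medium at about half maximal strength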
KKLEB cytotox: counter-screen for CF NF-kB inhibitors: cytotoxicity; 0.36% of 360,000 active; AID 602141; KKLEB CF airway cells viability, ATPlite luminescence, overnight; hits give low values; cells stimulated with P. aeruginosa culture filtrate; activity change (cytotoxicity), % at 5 µM;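 active = corrected activity change at or below -50% at 5 µM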
HSP90 inh: HSP90 refolding inhibition in rabbit reticulocyte lysate. inhibition, % at 5.6 µM. luciferase refolding luminescence, 3 h. 0.91% of 290,000 active;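 active = inhibition above the screen-wide mean plus 3 SD, computed separately per campaign, cut at about 16% in these data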;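 also: 0% = DMSO wells and 100% = 60 µM geldanamycin wells; inhibitors lower the luminescence because luciferase stays unfolded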
Mdm2 MdmX PPI: inhibitors of human Mdm2/MdmX interaction. 3% of 330,000 active. SaOS-2 split-luciferase Mdm2/MdmX complementation, luminescence. AID 485346. O15151+Q00987. inhibition, % at 8 µM;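 active = inhibition of at least 50% at 8 µM in the primary screen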
Target sequence (O15151 whole entry, looked up): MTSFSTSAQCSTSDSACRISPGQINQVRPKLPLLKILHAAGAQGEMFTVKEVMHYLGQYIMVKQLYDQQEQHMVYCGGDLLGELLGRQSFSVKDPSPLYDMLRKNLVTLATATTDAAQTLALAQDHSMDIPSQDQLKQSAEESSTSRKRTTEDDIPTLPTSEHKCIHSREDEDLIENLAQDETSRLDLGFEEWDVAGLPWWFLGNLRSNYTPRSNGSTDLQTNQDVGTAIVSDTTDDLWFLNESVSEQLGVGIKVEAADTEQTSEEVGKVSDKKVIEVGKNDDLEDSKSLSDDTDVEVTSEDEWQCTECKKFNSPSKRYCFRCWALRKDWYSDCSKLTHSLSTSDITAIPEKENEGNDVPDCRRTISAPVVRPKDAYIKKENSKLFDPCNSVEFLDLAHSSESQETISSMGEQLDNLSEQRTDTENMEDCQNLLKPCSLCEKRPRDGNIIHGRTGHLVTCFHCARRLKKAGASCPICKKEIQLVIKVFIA
Target sequence (Q00987 whole entry, looked up): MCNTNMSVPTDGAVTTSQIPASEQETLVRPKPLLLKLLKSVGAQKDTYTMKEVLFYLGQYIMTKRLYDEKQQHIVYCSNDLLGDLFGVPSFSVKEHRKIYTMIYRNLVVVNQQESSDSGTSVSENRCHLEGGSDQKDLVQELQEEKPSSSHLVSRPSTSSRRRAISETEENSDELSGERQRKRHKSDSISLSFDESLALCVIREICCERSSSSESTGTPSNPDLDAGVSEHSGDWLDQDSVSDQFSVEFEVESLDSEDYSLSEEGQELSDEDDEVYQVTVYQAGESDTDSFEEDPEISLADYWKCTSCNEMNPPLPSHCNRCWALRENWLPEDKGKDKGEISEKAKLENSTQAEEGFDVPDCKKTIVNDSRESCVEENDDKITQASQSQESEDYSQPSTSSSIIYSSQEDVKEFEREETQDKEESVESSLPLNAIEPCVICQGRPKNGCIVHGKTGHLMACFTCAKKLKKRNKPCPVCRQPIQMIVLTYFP
Mdm2-MdmX conf: confirmation of human Mdm2/MdmX interaction inhibitors. Mdm2-MdmX binding, luminescent assay. inhibition, % at 8 µM. shares compounds with Mdm2 MdmX PPI. 55% of 10,000 active. AID 489028; in the data active = inhibition above about 40%
FLuc counter: full-length luciferase inhibition in Mdm2/MdmX counter-screen. shares compounds with Mdm2 MdmX PPI. SaOS-2 full-length luciferase counterscreen, luminescence. inhibition, % at 8 µM. 77% of 6,200 active. AID 504607;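 active = mean inhibition at 8 µM reaching about 37%, which flags the compound as non-specific, limit read from the data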;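 also: p53-null SaOS-2 cells with luciferase driven by a doxycycline-inducible promoter; compound on cells about two nights before reading with doxycycline added after day one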
Active calls of the source: *. Compounds with a hit are over-represented: about 3.6% of the library has one in this group of screens.

What do the screens show for `COc1ccc(NC(=O)CSc2ccccc2)c(OC)c1`?
CF NFkB block: 4.9; Peg3 promoter: -228.9; KKLEB cytotox: -1.1; HSP90 inh: -4.6; Mdm2 MdmX PPI: -32.5

Results for Cc1cc2oc(C(=O)Nc3ccc(S(N)(=O)=O)cc3)c(C)c2cc1Cl ?
CF NFkB block: 9.5; Peg3 promoter: 15.2; LGR2 inh: 19.8; KKLEB cytotox: -21.2; HSP90 inh: -0.2; Mdm2 MdmX PPI: 55.0*; Mdm2-MdmX conf: 47.8*; FLuc counter: 58.2*

Results for C[C@@H]1CN([C@@H](C)CO)C(=O)c2cccc(NC(=O)CCCCCC(=O)Nc3ccccc3N)c2O[C@@H]1CN(C)C(=O)Nc1ccc2c(c1)OCO2 ?
LGR2 inh: -13.6

What do the screens show for `O=C(C[C@H]1CC[C@@H]2[C@H](COC[C@@H](O)CN2Cc2ccc(F)cc2)O1)NCc1ccncn1`?
LGR2 inh: 19.2

What do the screens show for `CCn1c(=O)c(C(=O)Nc2ccccc2F)c(O)c2ccccc21`?
CF NFkB block: 10.0; Peg3 promoter: -33.3; LGR2 inh: 19.1; KKLEB cytotox: -2.4; HSP90 inh: -0.1; Mdm2 MdmX PPI: 20.3

How did CCN1CCN(CCNC(=O)C2CCN(Cc3nc(-c4ccc(Cl)cc4)oc3C)CC2)CC1 do in these assays?
HSP90 inh: -0.3; Mdm2 MdmX PPI: 99.2*; Mdm2-MdmX conf: 52.7*; FLuc counter: 37.4*

Results for O=C(Nc1ccc2c(c1)[C@@H]1C[C@@H](CC(=O)N3CCc4ccccc4C3)O[C@@H](CO)[C@@H]1O2)NC1CCCC1 ?
LGR2 inh: -4.7

How did O=C(c1cccc(F)c1)N1CC(=O)N2[C@H](C1)[C@@H](c1ccc(C3=CCCC3)cc1)[C@@H]2CO do in these assays?
LGR2 inh: -19.3

What do the screens show for `CCC1(c2ccccc2)ON(c2c(Br)cccc2Br)C1=O` (stereo unspecified)?
CF NFkB block: 23.5; Peg3 promoter: 73.0*; LGR2 inh: 0.0; KKLEB cytotox: 6.7; Mdm2 MdmX PPI: 92.9*; Mdm2-MdmX conf: 91.5*; FLuc counter: 46.6*

What do the screens show for `CO[C@@H]1CN(C)C(=O)c2ccc(NC(C)=O)cc2OC[C@H](C)N(C(=O)c2ccc(F)cc2)C[C@@H]1C`?
LGR2 inh: 3.7

How did Cc1cc(-c2nnc(CSc3nnc(NC(=O)c4ccc(C(C)(C)C)cc4)s3)o2)ccc1[N+](=O)[O-] do in these assays?
CF NFkB block: 11.4; Peg3 promoter: -154.6; LGR2 inh: -48.2; KKLEB cytotox: -12.0; HSP90 inh: -4.8; Mdm2 MdmX PPI: 59.4*; Mdm2-MdmX conf: 6.8

Results for O=C1Nc2ccc(Br)cc2C12NNc1ccccc1O2 (stereo unspecified) ?
CF NFkB block: -82.7; Peg3 promoter: 67.3*; LGR2 inh: -18.0; KKLEB cytotox: 6.9; HSP90 inh: -2.8; Mdm2 MdmX PPI: 76.4*; Mdm2-MdmX conf: 22.6

What do the screens show for `Cc1nc(NC(=O)CC(C)C)sc1-c1csc(Nc2ccc(Cl)cc2)n1`?
CF NFkB block: 13.9; Peg3 promoter: -2.0; LGR2 inh: -26.0; KKLEB cytotox: 3.5; HSP90 inh: 6.4; Mdm2 MdmX PPI: 24.0

How did CCOC(=O)Cn1c(=NC(=O)c2nc3ccccc3s2)sc2cc(S(N)(=O)=O)ccc21 do in these assays?
CF NFkB block: 25.1; Peg3 promoter: 22.4; LGR2 inh: -4.2; KKLEB cytotox: -16.5; HSP90 inh: 3.4; Mdm2 MdmX PPI: 62.5*; Mdm2-MdmX conf: 17.8

Results for CCCNC(=O)N(C)C[C@H]1Oc2cc(-c3cncnc3)ccc2S(=O)(=O)N([C@H](C)CO)C[C@H]1C ?
LGR2 inh: -1.7

What do the screens show for `CCOC(=O)C1=C(C)NC(=S)N(C(C)=O)C1c1ccc(OC)c(OC)c1` (stereo unspecified)?
CF NFkB block: 23.2; Peg3 promoter: 20.0; LGR2 inh: 2.3; KKLEB cytotox: -1.1; HSP90 inh: 6.5; Mdm2 MdmX PPI: 56.5*; Mdm2-MdmX conf: 8.5

What do the screens show for `CC(=O)/C(C#N)=C1\NC(=O)C(Cc2cc(Cl)ccc2Cl)S1` (stereo unspecified)?
CF NFkB block: -11.9; Peg3 promoter: 11.7; LGR2 inh: 11.3; KKLEB cytotox: 1.1; HSP90 inh: -0.5; Mdm2 MdmX PPI: 95.8*; Mdm2-MdmX conf: 82.8*; FLuc counter: 31.2

Results for CO[C@@H]1CC[C@@H]2CCOc3ccc(C#N)cc3C(=O)N(C)CCCC(=O)N(C)C[C@@H]1O2 ?
LGR2 inh: -14.0

Results for N#C/C(=C(\O)Cc1ccccc1)c1nc2ccccc2[nH]1 ?
CF NFkB block: 22.1; Peg3 promoter: 16.8; KKLEB cytotox: -25.2; HSP90 inh: -6.5; Mdm2 MdmX PPI: 54.8*; Mdm2-MdmX conf: 9.9

What do the screens show for `C[C@@H]1CCCCO[C@@H](CN(C)CC2CCCCC2)[C@H](C)CN([C@@H](C)CO)C(=O)c2cc(NC(=O)CCC(F)(F)F)ccc2O1`?
LGR2 inh: -3.4

How did CCCCCC(=O)Nc1nc(C)c(-c2csc(Nc3ccc(Cl)cc3)n2)s1 do in these assays?
CF NFkB block: -13.7; Peg3 promoter: 3.2; LGR2 inh: 15.1; KKLEB cytotox: -2.1; HSP90 inh: 8.9; Mdm2 MdmX PPI: 17.5

How did CCN1[C@H](C(=O)N(C)C)[C@@H](CO)[C@@H]2Cn3c(ccc(/C=C/c4ccccc4)c3=O)[C@@H]21 do in these assays?
LGR2 inh: 10.9

How did CCc1ccc(C(O)(c2ccccc2OC)C(CN2CCOCC2)c2ccccc2)cc1 (stereo unspecified) do in these assays?
CF NFkB block: 9.2; Peg3 promoter: 3.7; LGR2 inh: 17.6; KKLEB cytotox: 0.0; HSP90 inh: -1.6; Mdm2 MdmX PPI: 44.4

What do the screens show for `Cc1ccc(Cn2ccc(NC(=O)c3cc(-c4cccc(Cl)c4)on3)n2)cc1`?
CF NFkB block: 24.0; Peg3 promoter: 2.4; LGR2 inh: 0.5; KKLEB cytotox: -8.7; HSP90 inh: 1.6; Mdm2 MdmX PPI: 54.8*; Mdm2-MdmX conf: 16.6

What do the screens show for `CCC(C)Sc1cccc(-c2nc3ccc(Cl)cn3c2NCc2ccccc2)c1` (stereo unspecified)?
CF NFkB block: 10.3; Peg3 promoter: -34.0; KKLEB cytotox: -2.0; Mdm2 MdmX PPI: 65.6*; Mdm2-MdmX conf: 9.4

What do the screens show for `CCCNC(=O)c1nnsc1S(=O)c1ccc(Cl)cc1` (stereo unspecified)?
CF NFkB block: 84.0*; Peg3 promoter: 103.8*; LGR2 inh: 102.8*; KKLEB cytotox: -5.2; HSP90 inh: 3.1; Mdm2 MdmX PPI: 96.5*; Mdm2-MdmX conf: 99.8*; FLuc counter: 1.5

Assay outcomes deposited in PubChem by several laboratories.
